Consider one sequence from PMC7862700, “An all-to-all approach to the identification of sequence-specific readers for epigenetic DNA modifications on cytosine”.

Common to all, as to experiment: DAPPL (digital affinity profiling via proximity ligation, sequencing); 10 mM Tris-HCl pH 7.5, 50 mM NaCl, 1 mM DTT, 4% glycerol, room temperature, 30 min; GST-TFs on glutathione beads, 16-mer random dsDNA library, 0.1% formaldehyde crosslink after washing; high values mean tight binding
For one assay, the target named is T1, FEV (Homo sapiens, UniProt Q99581 1-238).
T1 sequence: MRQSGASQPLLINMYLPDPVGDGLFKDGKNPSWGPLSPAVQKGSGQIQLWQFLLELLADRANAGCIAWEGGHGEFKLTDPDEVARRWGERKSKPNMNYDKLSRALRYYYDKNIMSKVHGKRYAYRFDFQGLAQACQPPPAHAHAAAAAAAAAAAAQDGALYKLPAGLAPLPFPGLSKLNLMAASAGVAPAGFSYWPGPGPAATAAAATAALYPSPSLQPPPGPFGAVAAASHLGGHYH
To be noted: protein: recombinant; tags: N-terminal GST; dsDNA, one strand shown. The method, boiled down: (§1)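 Pools were built from human transcription factors expressed in yeast as GST fusions, captured on glutathione beads and DNA-barcoded, along with a tag-only sample. Incubation with 200 nmole of a 16-mer random double-stranded DNA library lasted 30 min at room temperature in Tris/NaCl/DTT/glycerol buffer, and was followed by washing, 0.1% formaldehyde crosslinking, proximity ligation, PCR amplification and Illumina NextSeq500 sequencing. Binding signal is the quotient of each hexamer's read frequency for a factor and its frequency for the tag-only sample.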

For the next assay, the target named is ETV5 (Homo sapiens, UniProt P41161 1-510). To be noted: protein: recombinant; tags: N-terminal GST; dsDNA, one strand shown. Put shortly:
as §1

In another assay the target is HSF1 (Homo sapiens, UniProt Q00613 1-529). To be noted: protein: recombinant; tags: N-terminal GST; chain copies: 3; dsDNA, one strand shown. Put shortly: as §1
A further assay has as its target T2, SPIC (Homo sapiens, UniProt Q8N5J4 1-248).
T2 sequence: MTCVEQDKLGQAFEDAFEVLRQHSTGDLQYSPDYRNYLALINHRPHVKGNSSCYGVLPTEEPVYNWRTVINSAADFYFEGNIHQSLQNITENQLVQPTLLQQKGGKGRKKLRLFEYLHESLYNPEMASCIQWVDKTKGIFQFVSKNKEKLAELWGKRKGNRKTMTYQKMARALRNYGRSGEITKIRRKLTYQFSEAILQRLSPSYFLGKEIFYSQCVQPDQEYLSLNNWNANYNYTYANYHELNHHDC
To be noted: protein: recombinant; tags: N-terminal GST; dsDNA, one strand shown. Put shortly: as §1

A further assay concerns the target ELF4 (Homo sapiens, UniProt Q99607 1-663). To be noted: protein: recombinant; tags: N-terminal GST; dsDNA, one strand shown. Put shortly: as §1
The target of a further assay is T3, ELK4 (Homo sapiens, UniProt P28324-2 1-405).
T3 sequence: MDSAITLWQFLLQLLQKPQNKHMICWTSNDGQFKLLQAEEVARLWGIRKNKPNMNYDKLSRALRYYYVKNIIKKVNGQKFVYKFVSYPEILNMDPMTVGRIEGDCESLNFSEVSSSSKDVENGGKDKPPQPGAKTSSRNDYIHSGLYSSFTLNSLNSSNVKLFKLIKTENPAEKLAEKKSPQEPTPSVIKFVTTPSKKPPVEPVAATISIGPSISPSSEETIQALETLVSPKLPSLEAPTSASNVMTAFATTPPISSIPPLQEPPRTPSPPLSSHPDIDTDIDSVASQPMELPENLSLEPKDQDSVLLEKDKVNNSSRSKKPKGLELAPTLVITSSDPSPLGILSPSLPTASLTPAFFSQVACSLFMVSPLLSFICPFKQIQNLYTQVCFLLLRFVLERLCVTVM
To be noted: protein: recombinant; tags: N-terminal GST; dsDNA, one strand shown. The method, boiled down: as §1

The target in the next assay is T4, ETV2 (Homo sapiens, UniProt O00321 1-342).
T4 sequence: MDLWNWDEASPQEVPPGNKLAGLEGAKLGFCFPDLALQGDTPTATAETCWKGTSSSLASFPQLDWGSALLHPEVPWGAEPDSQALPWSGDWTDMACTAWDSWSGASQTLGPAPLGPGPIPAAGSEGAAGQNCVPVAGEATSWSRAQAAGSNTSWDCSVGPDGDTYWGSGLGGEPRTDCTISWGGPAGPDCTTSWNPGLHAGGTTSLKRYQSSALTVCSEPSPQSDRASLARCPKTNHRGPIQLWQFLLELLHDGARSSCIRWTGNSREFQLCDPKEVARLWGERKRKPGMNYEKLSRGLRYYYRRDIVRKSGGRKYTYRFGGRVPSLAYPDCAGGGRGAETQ
To be noted: protein: recombinant; tags: N-terminal GST; dsDNA, one strand shown. The method, boiled down: as §1

A further assay deals with T5, ELF3 (Homo sapiens, UniProt P78545 1-371).
T5 sequence: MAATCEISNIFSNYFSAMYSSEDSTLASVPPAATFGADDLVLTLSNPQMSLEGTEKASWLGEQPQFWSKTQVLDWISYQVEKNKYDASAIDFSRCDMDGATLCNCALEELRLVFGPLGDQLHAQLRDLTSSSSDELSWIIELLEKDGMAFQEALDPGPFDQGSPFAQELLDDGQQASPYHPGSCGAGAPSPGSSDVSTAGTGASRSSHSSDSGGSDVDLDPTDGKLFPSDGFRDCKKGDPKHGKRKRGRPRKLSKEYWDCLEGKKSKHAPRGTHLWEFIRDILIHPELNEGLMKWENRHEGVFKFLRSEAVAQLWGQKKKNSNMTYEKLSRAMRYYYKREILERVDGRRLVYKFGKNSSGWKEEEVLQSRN
To be noted: protein: recombinant; tags: N-terminal GST; dsDNA, one strand shown. Put shortly:
as §1

The target in the next assay is CRX (Homo sapiens, UniProt O43186 1-299). To be noted: protein: recombinant; tags: N-terminal GST; dsDNA, one strand shown. The method, boiled down:
as §1

The target of another assay is ETV1 (Homo sapiens, UniProt P50549 1-477). To be noted: protein: recombinant; tags: N-terminal GST; dsDNA, one strand shown. The method, boiled down: as §1
A further assay addresses T6, ERF (Homo sapiens, UniProt P50548 1-548).
T6 sequence: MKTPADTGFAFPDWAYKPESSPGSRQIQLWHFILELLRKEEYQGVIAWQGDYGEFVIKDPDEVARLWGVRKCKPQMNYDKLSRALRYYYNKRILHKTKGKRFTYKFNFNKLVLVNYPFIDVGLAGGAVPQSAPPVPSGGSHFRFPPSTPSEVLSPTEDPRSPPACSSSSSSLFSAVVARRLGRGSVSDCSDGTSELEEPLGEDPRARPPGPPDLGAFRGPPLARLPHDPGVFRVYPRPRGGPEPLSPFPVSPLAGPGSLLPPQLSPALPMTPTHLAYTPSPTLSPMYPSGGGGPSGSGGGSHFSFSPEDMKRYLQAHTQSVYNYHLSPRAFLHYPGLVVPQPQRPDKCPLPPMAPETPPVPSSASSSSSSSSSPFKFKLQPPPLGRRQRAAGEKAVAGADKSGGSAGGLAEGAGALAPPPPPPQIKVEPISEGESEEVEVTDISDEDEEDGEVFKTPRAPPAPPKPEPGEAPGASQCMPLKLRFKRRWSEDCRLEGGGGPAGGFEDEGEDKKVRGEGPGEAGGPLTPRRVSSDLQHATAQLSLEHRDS
To be noted: protein: recombinant; tags: N-terminal GST; dsDNA, one strand shown. The method, boiled down: as §1

In a further assay the target is T7, ETV3L (Homo sapiens, UniProt Q6ZN32 1-361).
T7 sequence: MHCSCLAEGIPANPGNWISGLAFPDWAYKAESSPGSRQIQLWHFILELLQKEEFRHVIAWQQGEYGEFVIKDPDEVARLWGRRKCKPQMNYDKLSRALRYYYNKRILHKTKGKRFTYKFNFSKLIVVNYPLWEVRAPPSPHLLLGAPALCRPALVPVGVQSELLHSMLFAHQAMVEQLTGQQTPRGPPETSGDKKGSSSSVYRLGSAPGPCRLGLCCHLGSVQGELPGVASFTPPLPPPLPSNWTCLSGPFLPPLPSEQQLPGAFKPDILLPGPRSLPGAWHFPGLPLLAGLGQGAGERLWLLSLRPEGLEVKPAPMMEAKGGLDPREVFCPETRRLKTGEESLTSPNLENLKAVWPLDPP
To be noted: protein: recombinant; tags: N-terminal GST; dsDNA, one strand shown. The method, boiled down: as §1

A further assay addresses T8, ETS2 (Homo sapiens, UniProt P15036 1-469).
T8 sequence: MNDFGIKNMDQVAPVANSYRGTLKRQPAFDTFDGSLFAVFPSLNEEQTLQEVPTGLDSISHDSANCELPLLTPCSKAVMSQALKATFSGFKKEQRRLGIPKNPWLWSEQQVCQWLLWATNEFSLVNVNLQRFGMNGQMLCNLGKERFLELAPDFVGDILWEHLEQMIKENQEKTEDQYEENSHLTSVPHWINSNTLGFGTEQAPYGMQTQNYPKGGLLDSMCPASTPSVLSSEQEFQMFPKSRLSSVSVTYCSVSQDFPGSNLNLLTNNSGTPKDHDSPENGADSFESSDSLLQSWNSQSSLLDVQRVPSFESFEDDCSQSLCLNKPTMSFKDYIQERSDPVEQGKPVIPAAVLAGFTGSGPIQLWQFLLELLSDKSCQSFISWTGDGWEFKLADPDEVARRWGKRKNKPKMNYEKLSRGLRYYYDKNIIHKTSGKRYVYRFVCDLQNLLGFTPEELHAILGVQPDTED
To be noted: protein: recombinant; tags: N-terminal GST; dsDNA, one strand shown. The method, boiled down:
as §1

Another assay has as its target T9, SPDEF (Homo sapiens, UniProt O95238 1-335).
T9 sequence: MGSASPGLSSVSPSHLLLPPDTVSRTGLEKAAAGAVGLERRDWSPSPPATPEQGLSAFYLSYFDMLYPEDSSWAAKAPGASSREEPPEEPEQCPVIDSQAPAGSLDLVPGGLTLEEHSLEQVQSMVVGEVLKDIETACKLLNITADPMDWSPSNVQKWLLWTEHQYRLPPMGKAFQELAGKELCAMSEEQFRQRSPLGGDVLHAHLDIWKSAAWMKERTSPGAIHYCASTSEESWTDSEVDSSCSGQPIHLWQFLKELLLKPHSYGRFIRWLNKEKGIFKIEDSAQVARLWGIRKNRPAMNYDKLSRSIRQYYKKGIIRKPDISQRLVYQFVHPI
To be noted: protein: recombinant; tags: N-terminal GST; dsDNA, one strand shown. The method, boiled down:
as §1

A further assay has as its target T10, ETV7 (Homo sapiens, UniProt Q9Y603 1-341).
T10 sequence: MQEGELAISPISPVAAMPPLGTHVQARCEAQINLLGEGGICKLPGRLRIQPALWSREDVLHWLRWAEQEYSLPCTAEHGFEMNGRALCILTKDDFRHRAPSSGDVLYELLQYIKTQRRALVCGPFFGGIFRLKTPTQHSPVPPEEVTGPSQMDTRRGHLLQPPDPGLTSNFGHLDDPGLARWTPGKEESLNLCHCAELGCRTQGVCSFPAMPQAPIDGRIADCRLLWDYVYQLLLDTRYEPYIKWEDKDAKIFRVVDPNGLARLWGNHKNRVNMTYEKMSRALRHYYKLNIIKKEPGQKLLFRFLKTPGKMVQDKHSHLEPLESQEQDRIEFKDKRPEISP
To be noted: protein: recombinant; tags: N-terminal GST; dsDNA, one strand shown. Put shortly: as §1

The next assay deals with T11, ELF5 (Homo sapiens, UniProt Q9UKW6-2 1-255).
T11 sequence: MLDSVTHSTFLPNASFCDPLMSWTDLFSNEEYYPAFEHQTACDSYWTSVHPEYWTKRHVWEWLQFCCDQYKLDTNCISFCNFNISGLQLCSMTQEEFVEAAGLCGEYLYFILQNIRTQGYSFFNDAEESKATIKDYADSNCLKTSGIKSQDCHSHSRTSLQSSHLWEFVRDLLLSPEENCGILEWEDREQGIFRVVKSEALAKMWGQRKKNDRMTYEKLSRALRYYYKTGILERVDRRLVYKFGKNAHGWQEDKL
To be noted: protein: recombinant; tags: N-terminal GST; dsDNA, one strand shown. The method, boiled down: as §1

The target of another assay is T12, ETV3 (Homo sapiens, UniProt P41162-2 1-143).
T12 sequence: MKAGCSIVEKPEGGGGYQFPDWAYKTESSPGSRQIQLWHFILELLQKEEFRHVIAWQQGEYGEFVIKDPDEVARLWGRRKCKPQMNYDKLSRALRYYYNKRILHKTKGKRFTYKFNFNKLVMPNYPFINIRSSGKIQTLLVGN
To be noted: protein: recombinant; tags: N-terminal GST; dsDNA, one strand shown. The method, boiled down: as §1

The target in the next assay is ETV6 (Homo sapiens, UniProt P41212 1-452). To be noted: protein: recombinant; tags: N-terminal GST; dsDNA, one strand shown. Put shortly: as §1
Sequence of ETV6 (P41212 whole entry): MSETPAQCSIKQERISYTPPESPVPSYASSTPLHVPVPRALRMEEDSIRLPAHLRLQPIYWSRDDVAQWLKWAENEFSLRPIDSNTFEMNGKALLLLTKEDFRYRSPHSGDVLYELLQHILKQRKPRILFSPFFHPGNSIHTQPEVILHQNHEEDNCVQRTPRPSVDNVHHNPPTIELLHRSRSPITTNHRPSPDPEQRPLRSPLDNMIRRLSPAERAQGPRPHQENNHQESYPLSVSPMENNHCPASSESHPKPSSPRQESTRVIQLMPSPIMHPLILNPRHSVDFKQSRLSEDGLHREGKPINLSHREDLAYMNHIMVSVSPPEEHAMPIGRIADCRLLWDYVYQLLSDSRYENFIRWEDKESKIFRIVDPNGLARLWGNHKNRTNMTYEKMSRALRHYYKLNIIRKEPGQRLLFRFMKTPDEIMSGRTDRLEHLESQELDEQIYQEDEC

Sequence of ETV1 (P50549 whole entry): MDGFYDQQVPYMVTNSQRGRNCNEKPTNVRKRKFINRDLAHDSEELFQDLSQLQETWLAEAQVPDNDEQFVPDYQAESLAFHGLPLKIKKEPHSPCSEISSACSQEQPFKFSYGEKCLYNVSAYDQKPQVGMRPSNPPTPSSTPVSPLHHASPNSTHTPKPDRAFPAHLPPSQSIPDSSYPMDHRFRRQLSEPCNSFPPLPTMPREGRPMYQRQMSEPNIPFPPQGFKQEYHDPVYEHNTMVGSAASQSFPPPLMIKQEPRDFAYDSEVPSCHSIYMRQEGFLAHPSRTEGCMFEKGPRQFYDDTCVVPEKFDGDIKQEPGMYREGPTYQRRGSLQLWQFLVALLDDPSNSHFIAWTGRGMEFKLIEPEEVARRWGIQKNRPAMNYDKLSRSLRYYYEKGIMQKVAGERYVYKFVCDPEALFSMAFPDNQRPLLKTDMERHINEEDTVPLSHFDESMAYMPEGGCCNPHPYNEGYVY
Sequence of HSF1 (Q00613 whole entry): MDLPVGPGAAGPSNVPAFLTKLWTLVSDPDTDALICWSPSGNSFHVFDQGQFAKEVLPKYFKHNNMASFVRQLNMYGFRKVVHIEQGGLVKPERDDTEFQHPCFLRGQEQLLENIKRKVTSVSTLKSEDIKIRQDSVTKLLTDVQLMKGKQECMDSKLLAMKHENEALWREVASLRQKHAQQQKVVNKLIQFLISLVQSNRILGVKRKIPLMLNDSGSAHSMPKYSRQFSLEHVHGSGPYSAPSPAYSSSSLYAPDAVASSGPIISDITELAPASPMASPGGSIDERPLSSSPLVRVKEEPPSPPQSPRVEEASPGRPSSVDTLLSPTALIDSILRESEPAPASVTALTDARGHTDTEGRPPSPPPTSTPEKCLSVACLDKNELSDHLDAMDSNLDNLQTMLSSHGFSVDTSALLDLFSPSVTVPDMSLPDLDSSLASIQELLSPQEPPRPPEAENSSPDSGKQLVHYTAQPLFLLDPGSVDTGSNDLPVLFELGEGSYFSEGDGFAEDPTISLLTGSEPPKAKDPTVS
Sequence of ELF4 (Q99607 whole entry): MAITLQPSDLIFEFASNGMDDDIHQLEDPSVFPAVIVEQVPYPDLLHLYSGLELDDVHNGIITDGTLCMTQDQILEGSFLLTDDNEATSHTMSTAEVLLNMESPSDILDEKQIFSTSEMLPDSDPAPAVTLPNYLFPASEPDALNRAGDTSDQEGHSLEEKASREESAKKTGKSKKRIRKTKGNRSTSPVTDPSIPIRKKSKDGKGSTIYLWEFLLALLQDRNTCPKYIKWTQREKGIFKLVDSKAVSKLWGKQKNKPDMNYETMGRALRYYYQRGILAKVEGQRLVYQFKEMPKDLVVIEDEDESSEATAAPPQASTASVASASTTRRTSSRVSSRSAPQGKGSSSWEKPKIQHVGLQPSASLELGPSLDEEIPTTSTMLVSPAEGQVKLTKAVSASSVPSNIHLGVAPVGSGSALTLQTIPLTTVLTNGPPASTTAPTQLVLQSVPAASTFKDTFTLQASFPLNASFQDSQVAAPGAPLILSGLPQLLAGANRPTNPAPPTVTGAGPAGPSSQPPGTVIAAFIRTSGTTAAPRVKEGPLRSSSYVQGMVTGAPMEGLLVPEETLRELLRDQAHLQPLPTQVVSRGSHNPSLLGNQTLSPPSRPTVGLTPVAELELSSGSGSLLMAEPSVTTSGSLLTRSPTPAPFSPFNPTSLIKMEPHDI
Sequence of ETV5 (P41161 whole entry): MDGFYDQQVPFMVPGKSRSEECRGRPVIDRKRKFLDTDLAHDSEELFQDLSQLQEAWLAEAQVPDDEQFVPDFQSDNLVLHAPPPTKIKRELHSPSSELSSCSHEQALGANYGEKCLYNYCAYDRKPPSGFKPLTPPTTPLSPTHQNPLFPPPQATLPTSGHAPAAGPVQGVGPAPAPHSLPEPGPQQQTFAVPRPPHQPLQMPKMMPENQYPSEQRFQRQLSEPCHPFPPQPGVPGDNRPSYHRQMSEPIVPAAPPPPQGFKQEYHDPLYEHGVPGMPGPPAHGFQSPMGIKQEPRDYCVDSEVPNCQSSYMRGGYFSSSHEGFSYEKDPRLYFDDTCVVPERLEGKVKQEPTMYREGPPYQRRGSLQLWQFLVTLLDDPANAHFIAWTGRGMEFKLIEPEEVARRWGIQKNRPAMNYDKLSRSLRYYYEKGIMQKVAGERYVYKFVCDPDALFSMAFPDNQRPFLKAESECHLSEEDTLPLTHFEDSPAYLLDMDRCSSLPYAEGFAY
Sequence of CRX (O43186 whole entry): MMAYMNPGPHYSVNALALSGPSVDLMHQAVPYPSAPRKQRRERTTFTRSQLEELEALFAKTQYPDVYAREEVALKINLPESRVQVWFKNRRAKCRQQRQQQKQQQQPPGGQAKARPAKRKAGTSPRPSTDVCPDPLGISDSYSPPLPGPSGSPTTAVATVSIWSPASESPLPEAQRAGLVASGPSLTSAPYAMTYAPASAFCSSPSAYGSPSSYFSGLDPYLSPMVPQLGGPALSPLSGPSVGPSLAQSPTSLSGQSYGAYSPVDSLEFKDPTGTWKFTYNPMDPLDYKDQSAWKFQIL

Take CCCCTC: the binding signal was 1.41 fold enrichment (6-mer frequency, TF over GST control) with FEV; 1.37 fold enrichment (6-mer frequency, TF over GST control) in the assay with ETV5; 1.13 fold enrichment (6-mer frequency, TF over GST control) in the assay with HSF1; 1.17 fold enrichment (6-mer frequency, TF over GST control) in the assay with SPIC; 1.48 fold enrichment (6-mer frequency, TF over GST control) in the assay with ELF4; 1.5 fold enrichment (6-mer frequency, TF over GST control) with ELK4. Moreover, the binding signal in the assay with ETV2 was 1.49 fold enrichment (6-mer frequency, TF over GST control); with ELF3 it was 1.35 fold enrichment (6-mer frequency, TF over GST control); with CRX, 1.14 fold enrichment (6-mer frequency, TF over GST control); with ETV1, 1.51 fold enrichment (6-mer frequency, TF over GST control); with ERF it was 1.43 fold enrichment (6-mer frequency, TF over GST control); with ETV3L, 1.4 fold enrichment (6-mer frequency, TF over GST control). The binding signal with ETS2 was 1.33 fold enrichment (6-mer frequency, TF over GST control); with SPDEF, 1.33 fold enrichment (6-mer frequency, TF over GST control); with ETV7, 1.24 fold enrichment (6-mer frequency, TF over GST control); with ELF5 it was 1.24 fold enrichment (6-mer frequency, TF over GST control); with ETV3 it was 1.28 fold enrichment (6-mer frequency, TF over GST control); with ETV6, 1.28 fold enrichment (6-mer frequency, TF over GST control).
